Screening results deposited in PubChem BioAssay by National Center for Advancing Translational Sciences (NCATS).
D1 agonist – Allosteric Agonists of the Human D1 Dopamine Receptor: qHTS. activation, % at 2 µM. HEK293 T-REx D1 cells, calcium flux, agonist mode. D(1A) dopamine receptor (Homo sapiens), P21728. 1% of 360,000 active; in the data active means activation above about 30%
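Agonism was scored from calcium flux recorded over 180 s (1 read/s) after pintool compound addition, following a 10-cycle baseline. Cells were inducible force-coupled HEK293 TREx D1, plated overnight at 30 C and loaded with no-wash calcium dye.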
DRD3 agonist – qHTS of D3 Dopamine Receptor Agonist: qHTS. D(3) dopamine receptor (Homo sapiens), P35462. D3R DiscoveRx beta-arrestin cells, luminescence, 90 min. max activation, %. 0.58% of 410,000 active. AID 652048, 2013; in the data active means max activation above about 30%
Target sequence (P35462 whole entry, looked up): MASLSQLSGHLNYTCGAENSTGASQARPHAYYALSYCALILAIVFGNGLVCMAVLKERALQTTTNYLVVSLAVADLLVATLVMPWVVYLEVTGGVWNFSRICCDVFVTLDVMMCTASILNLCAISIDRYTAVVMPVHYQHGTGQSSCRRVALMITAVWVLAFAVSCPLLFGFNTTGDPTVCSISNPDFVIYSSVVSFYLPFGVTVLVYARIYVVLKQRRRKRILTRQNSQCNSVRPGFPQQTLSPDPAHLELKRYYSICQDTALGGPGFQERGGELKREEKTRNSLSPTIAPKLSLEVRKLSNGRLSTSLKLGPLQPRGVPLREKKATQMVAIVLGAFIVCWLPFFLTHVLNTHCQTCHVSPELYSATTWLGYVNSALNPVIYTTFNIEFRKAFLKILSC
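Agonist mode: compounds and dopamine controls were applied to plated cells for 90 min at 37 degrees C after an overnight attachment at 1500 cells/well. Luminescent read-out followed 30 - 60 minutes at room temperature with DiscoveRx detection reagent.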
D3 antag – qHTS of D3 Dopamine Receptor Antagonist: qHTS; D3R cells, DiscoveRx beta-arrestin luminescence, antagonist mode; stronger effect = lower value; max response, negative = inhibition, %; 2.5% of 360,000 active; AID 652054, 2013; in the data active means max response below about -50%; inconclusive means no clear call, values can overlap the other calls
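Cells expressing the human receptor were seeded at 1500 cells/well, incubated overnight at 37 degrees C in 5% CO2, then exposed to library compounds with dopamine controls for 90 minutes at 37 degrees C before luminescent detection.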
D1 potentiator – Potentiators of Human D1 Dopamine Receptor: qHTS; D(1A) dopamine receptor (Homo sapiens), P21728; HEK293 TREx D1 cells, calcium flux, dopamine EC20 potentiation; potentiation, % at 10 µM; 0.036% of 360,000 active; AID 504651, 2011; in the data active means potentiation above about 30%
D1 antag – Antagonist of Human D 1 Dopamine Receptor: qHTS. HEK293 TREx D1 cells, calcium flux, dopamine EC80; stronger effect = lower value. activity change, negative = inhibition, % at 10 µM. 3.2% of 360,000 active. AID 504652, 2011; in the data active means activity change below about -30%
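Cells carrying a force-coupled, tetracycline-inducible human D1 receptor report calcium flux. Each well gets a 10 s baseline, compound with 180 s monitoring, then an EC80 dopamine stimulus with a second 180 s kinetic read.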
Numbers stand for hits; - = inactive; ? = inconclusive; . = no result shown. An excerpt weighted towards active compounds, which were near 6.1% of everything screened.

SMILES | D1 agonist | DRD3 agonist | D3 antag | D1 potentiator | D1 antag
CSC1=NCCN1C(=O)Cc1ccc(-c2ccccc2)cc1 | - | - | - | - | -40
N#Cc1cc2c(nc1SCC(=O)O)CCCCC2 | - | - | - | - | -
OC[C@H]1O[C@@H](n2cnc3c(=S)nc[nH]c32)[C@H](O)[C@@H]1O | . | - | . | . | .
CN(C1CCCCC1)S(=O)(=O)c1ccc2c(c1)c(=O)c(C(=O)NCc1ccccc1Cl)cn2C | - | - | . | - | -
COc1cccc(NC(=O)C(=O)NCCc2csc(-c3ccc(C)cc3)n2)c1 | - | - | . | - | -
CC(CN1CCN(CC(C)C(=O)c2ccccc2)CC1)C(=O)c1ccccc1 (stereo unspecified) | . | - | -59 | . | .
Cc1csc(N/N=C/c2ccc([N+](=O)[O-])cc2)n1 | - | - | - | - | -35.2
COc1ccc(CNS(=O)(=O)c2ccc(C3CNC(=O)C3)cc2)cc1 (stereo unspecified) | - | - | -142 | - | -
CN(C)c1ccc(C(=O)/C=C/c2cccnc2)cc1 | - | - | - | - | -
COc1cc(NC(=S)N2CCN(C(c3ccccc3)c3ccccc3)CC2)cc(OC)c1 | - | - | - | - | -32
CCCCOc1ccc(C(=O)NNC(=S)NC(=O)CC)cc1 | - | - | ? | - | -
COc1ccc(C)cc1NCc1cc(=O)oc2cc(-c3ccccc3)c(O)cc12 | - | - | - | - | -30
O=C(NC1CCCc2c1cnn2-c1ccccc1F)c1ccccn1 (stereo unspecified) | - | - | - | - | -38
OC(CNC1CCCC1)COc1ccc(-c2ccccc2)cc1 (stereo unspecified) | - | - | - | - | -
CCn1c(-c2ccccc2)c(C(=O)CCl)c2ccccc21 | - | - | - | - | -
CC(C)OC(=O)Nc1ccc(-c2ccc(NC(=O)OC(C)C)cc2Cl)c(Cl)c1 | - | - | - | - | -
COc1ccc(-n2c(=O)c3ccccc3n(Cc3ccc(F)cc3Cl)c2=O)cc1OC | - | - | . | - | -
Oc1ccc(CN2CCC(Cc3ccccc3)CC2)c2cccnc12 | - | - | -88 | - | -
Cc1ccc(NC(=O)CN2C(=O)CC(c3ccc(C)c(C)c3)=Nc3ccccc32)cc1 | - | - | . | - | -
CCOC(=O)c1c(CN2CCN(C)CC2)oc2ccc(OC)cc12 | - | - | -57 | - | -
Cc1cc2c(s1)c1cnn(Cc3cc(C(F)(F)F)ccc3F)c(=O)c1n2C | - | . | . | - | -
COc1ccc(CCN2C(=O)CSC2c2cccc([N+](=O)[O-])c2)cc1OC (stereo unspecified) | - | - | - | - | -30
Oc1ccc(Cl)cc1CNCc1ccc(Cl)cc1 | - | - | ? | - | -
O=C(CN1C(=O)C2(SCC(=O)N2c2ccc(F)c(F)c2)c2ccccc21)NCCc1ccccc1 (stereo unspecified) | - | - | . | - | -
Cc1ccc(S(=O)(=O)NCCC(=O)O)cc1 | - | - | - | - | -
SMILES | D1 agonist | DRD3 agonist | D3 antag | D1 potentiator | D1 antag
COc1ccc(CN(C(=O)c2ccccc2F)C2CCS(=O)(=O)C2)cc1 (stereo unspecified) | - | - | . | - | -
CC(C)CN(CC(C)C)S(=O)(=O)N1CCC(C(=O)NCc2cccnc2)CC1 | - | - | - | - | -
Cc1cc(C)n(-c2nc(Nc3ccccc3)nc(-n3nc(C)cc3C)n2)n1 | - | - | - | - | -
O=C(CN1C(=O)c2ccccc2C1=O)N1CCN(c2ccccn2)CC1 | - | - | - | - | -30
Cc1cc(=O)n(C(NC(=O)c2ccccc2)C(=O)c2ccccc2)cn1 (stereo unspecified) | - | 65 | - | - | -
CC1CN(CCCCSc2ccccc2)CC(C)O1 (stereo unspecified) | - | - | - | - | -
COc1cc(/C=C2\SC(=O)N(c3cccc(Cl)c3)C2=O)cc([N+](=O)[O-])c1O | - | - | -61.8 | - | -
COc1cc(-c2nc3nc[nH]n3c2Nc2ccc(C(C)C)cc2)ccc1O | - | - | . | - | -
O=C1CC(SC2=NCCS2)C(=O)N1c1ccc(Br)cc1 (stereo unspecified) | 44 | - | - | - | -
CC(=O)c1ccc(NC(=O)Nc2ccc(Br)cc2C)cc1 | - | - | - | - | -35.2
COc1cccc(CNC(=O)C2CCCN(S(=O)(=O)c3ccc4c(ccn4C)c3)C2)c1OC (stereo unspecified) | - | - | . | - | -
CCc1ccc(NC(=S)N(CCN2CCCCC2)Cc2ccco2)cc1 | - | - | -68 | - | -
O=C(NCc1ccccc1)OCCN1CCN(Cc2ccccc2)CCC1=O | - | - | -68 | - | -
Cc1ccc(C2NC(=O)NC3=C2CCc2ccccc23)cc1 (stereo unspecified) | - | - | -86 | - | -60
Cc1cc(-n2c(C)c3c(C)nnc(C)c3c2C)ccc1N | - | - | - | - | -
COc1ccc(O)c(C(=O)c2cnn(C(=O)c3cc(C)oc3C)c2)c1 | - | - | - | - | -46
O=C(Nc1ccc(F)cc1)c1cccnc1NCCc1ccccc1 | - | - | - | - | -33
COc1ccc(OC)c(NC(=O)CN2CCCN(Cc3ccccc3Cl)S2(=O)=O)c1 | - | - | . | - | -
COc1cccc(CNC(=O)Cn2c(=O)ccc3cc(S(=O)(=O)N4CCC(C)CC4)ccc32)c1 | - | - | . | - | -
Cc1cccc(NC(=O)c2sc(-n3nc(C)c(CCC(C)C)c3C)nc2C)c1 | - | - | . | - | -
COc1ccc(-c2noc(CSc3nnc(-c4ccc(Cl)cc4)n3C)n2)cc1OC | - | - | . | - | -31
CCOc1ccc(CN(C)c2ccc(S(=O)(=O)N3CCN(C)CC3)cc2[N+](=O)[O-])cc1OC | - | - | - | - | -44.8
COc1ccc(CNC(=O)c2cc3c(=O)oc4ccc(C)cc4c3s2)c(OC)c1 | - | - | . | - | -
CC(=Nc1ccc(C)cc1)c1sc2ccccc2c1O | 61.0 | - | ? | - | -
CNC(=S)Nc1cccc(-c2cnc3ccccc3n2)c1 | - | - | -73.7 | - | -
CN(C)C(CNC(=O)c1ccc(Br)cc1)c1ccco1 (stereo unspecified) | - | - | -63 | - | -
CCOC(=O)c1c(-c2ccc(C)s2)csc1NC(=O)c1cccs1 | - | - | - | - | -
O=C(NC1CCN(Cc2ccccc2)CC1)c1ccccc1 | - | - | -81 | - | -
Cc1cc(C)c(S(=O)(=O)NC2CCN(Cc3ccccc3)CC2)c(C)c1 | - | - | - | - | -
Cc1ccc(CN2CCN(C3CCCC3)C(CCO)C2)s1 (stereo unspecified) | - | - | -51 | - | -
